Source: PubChem (several laboratories)
hgDAF-12 ag: hgDAF-12 agonism, primary luciferase screen | HEK293 GAL4-hgDAF12 UAS-luciferase reporter, agonist luminescence; normalized to butyrate control | activation, % at 6.8 µM | hit rate 1.8% among 370,000;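 active = activation above a cutoff set at the mean of all screened compounds plus 3 SD, cut at about 10% in these data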;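 note: 0% = DMSO wells and 100% = sodium butyrate wells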
ssDAF12 agonist: S. stercoralis DAF-12 activation, primary screen. HEK293 ssDAF-12/GRIP1 lit1-tk-luc reporter, luminescence; % of 3 µM dafachronic acid response. activation, % at 6.8 µM. hit rate 1% among 370,000. AID 652126;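 active = activation above the mean over all tested compounds plus 3 SD, cut at about 0.9% in these data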;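 note: 0% = DMSO-only wells and 100% = 3 µM delta7-dafachronic acid wells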
DAX1 inh-1: inhibits human nuclear receptor DAX1; P51843; HEK293 Gal4-DAX1 luciferase reporter, luminescence; inhibition, % at 6.75 µM; hit rate 0.99% among 340,000; AID 504766;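 active = inhibition above the mean over all tested compounds plus 3 SD, cut at about 4.2% in these data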;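 note: 0% = DAX1-transfected cells with DMSO and 100% = empty-vector control cells with DMSO; inhibition shows as a rise in luminescence from relieved DAX1 repression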
PolyA inh: blocks polyadenylation in yeast reporter cells; S. cerevisiae SKY197-pL101 polyadenylation reporter, beta-gal luminescence; efflux-impaired pdr1/pdr3 knockout yeast; score 100 = 6 SD above DMSO; activity score, % at 12 µM; hit rate 0.02% among 300,000;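 active = lowest replicate activity score at least 50, where 100 means six control SD above control mean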;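 note: yeast exposed to compound for 9 h at 30 °C; higher score means more reporter readthrough which indicates perturbed polyadenylation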
DAX1 inh-2: inhibitors of DAX1 repression of SF-1 activated StAR promoter. HEK293T StAR-luciferase reporter, SF-1/DAX-1 repression relief. inhibition, % at 6.8 µM. hit rate 1.1% among 370,000;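 active = inhibition above the mean over all tested compounds plus 3 SD, cut at about 3.6% in these data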;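 note: 0% = DAX-1 cells with DMSO and 100% = cells lacking DAX-1 with DMSO; higher inhibition means more luminescence from relief of DAX-1 repression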
hcDAF12 agonist: activators of H. contortus DAF-12 nuclear receptor. HEK293 hcDAF-12 lit1-tk-luc reporter, luminescence; 0% DMSO, 100% Δ7-dafachronic acid. activation, % at 6.8 µM. hit rate 1.4% among 370,000. AID 652067;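 active = activation above the mean of all tested compounds plus 3 SD, cut at about 5.5% in these data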;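 note: 100% = response to 3 µM Δ7-dafachronic acid high control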
DAX1 conf: NR0B1 (human) inhibition, confirmation | shares compounds with DAX1 inh-2 | HEK293T StAR-promoter luciferase reporter, SF-1/DAX-1 repression | inhibition, % at 6.8 µM | hit rate 87% among 2,400;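 active = inhibition above the average of every tested compound plus 3 SD, cut at about 3.8% in these data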;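 note: 0% = DAX-1 cells with DMSO and 100% = no DAX-1 control cells with DMSO; active compounds raise luminescence by relieving repression of the StAR reporter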
Target sequence (P51843 whole entry, looked up): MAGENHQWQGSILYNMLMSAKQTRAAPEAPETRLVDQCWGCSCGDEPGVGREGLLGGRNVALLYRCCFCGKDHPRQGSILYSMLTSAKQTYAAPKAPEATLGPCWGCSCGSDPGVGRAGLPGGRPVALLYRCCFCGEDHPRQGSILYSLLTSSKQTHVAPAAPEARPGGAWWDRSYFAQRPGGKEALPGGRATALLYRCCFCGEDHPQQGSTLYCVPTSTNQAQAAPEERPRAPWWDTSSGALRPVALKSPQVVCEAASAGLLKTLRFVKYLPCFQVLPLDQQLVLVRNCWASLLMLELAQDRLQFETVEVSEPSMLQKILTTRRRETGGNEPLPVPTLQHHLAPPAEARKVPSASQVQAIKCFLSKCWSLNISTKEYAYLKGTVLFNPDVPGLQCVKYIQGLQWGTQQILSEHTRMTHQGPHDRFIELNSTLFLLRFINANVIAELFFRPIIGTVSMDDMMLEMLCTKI
SF1 AF2mut Luc: nonselective inhibitor or artifact in SF-1 mutant DAX1 counter-screen | shares compounds with DAX1 inh-2 | HEK293 StAR-luciferase, SF-1 AF2 mutant, luminescence | inhibition, % at 6.8 µM | hit rate 78% among 2,400 | AID 652136;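 active = inhibition above the mean of all tested compounds plus 3 SD, cut at about 3% in these data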;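 note: 0% = DAX-1 transfected cells with DMSO and 100% = cells without DAX-1 with DMSO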
An asterisk follows results filed as active. Rows were chosen to be rich in hits. Some 4.1% of all compounds tested hit in one or more screens of this group.

For CCc1ccc2nc(N(CCN(C)C)C(=O)c3ccc4ncsc4c3)sc2c1 the results were hgDAF-12 ag 9, ssDAF12 agonist 0, DAX1 inh-1 0, PolyA inh 18, DAX1 inh-2 7.6*, hcDAF12 agonist 1, DAX1 conf 8.0* and SF1 AF2mut Luc 5.4*.
CC(C)OC(=O)c1ccc2ccc(-c3ccccc3)nc2c1 was read as hgDAF-12 ag 9, ssDAF12 agonist 1, DAX1 inh-2 8.4*, hcDAF12 agonist 2, DAX1 conf 15* and SF1 AF2mut Luc 7.3*.
For CC(=O)Nc1cccc(C(=O)OCC(=O)c2ccccc2Cl)c1 the results were hgDAF-12 ag 10, ssDAF12 agonist 0, DAX1 inh-1 3, PolyA inh 10, DAX1 inh-2 5.1*, hcDAF12 agonist 4, DAX1 conf 7.3* and SF1 AF2mut Luc 5.6*.
`CCn1c2ccccc2c2cc(NC(=O)N3CCCCC3)ccc21` gave hgDAF-12 ag 9, ssDAF12 agonist 0, DAX1 inh-1 3, DAX1 inh-2 4.7*, hcDAF12 agonist 3, DAX1 conf 10* and SF1 AF2mut Luc 5.4*.
For Cc1ccc(CN2CCCCC(NC(=O)c3cccc(F)c3)C2=O)cc1 (stereo not given) the results were hgDAF-12 ag -1, ssDAF12 agonist -1, DAX1 inh-2 0 and hcDAF12 agonist -2.
For CN(C(=O)[C@H]1O[C@@H](n2cnc(C(N)=O)n2)[C@H](O)[C@@H]1O)c1ccccc1 the results were hgDAF-12 ag 0, ssDAF12 agonist -1, DAX1 inh-2 0 and hcDAF12 agonist -1.
For CC(=O)c1c(C)[nH]c(C(=O)COC(=O)c2c(-c3ccccc3)noc2C)c1C the results were hgDAF-12 ag -5, ssDAF12 agonist -1, DAX1 inh-1 -1, DAX1 inh-2 -1 and hcDAF12 agonist 0.
For COc1ccc(OCc2cc(C(=O)N3CCCN(C(C)=O)CC3)no2)c(Cl)c1 the results were hgDAF-12 ag 2, ssDAF12 agonist -1, DAX1 inh-1 0, PolyA inh 8, DAX1 inh-2 0 and hcDAF12 agonist 1.
Cc1ccc(NC(=O)C/C(N)=N/OC(=O)Nc2cccc(C)c2)cc1 was read as hgDAF-12 ag 3, ssDAF12 agonist -1, DAX1 inh-1 0, DAX1 inh-2 5.0*, hcDAF12 agonist 2, DAX1 conf 2 and SF1 AF2mut Luc 1.
For COc1ccccc1CN1CCC(CNS(=O)(=O)c2cc(-c3onc(C)c3C)ccc2OC)CC1 the results were hgDAF-12 ag -2, ssDAF12 agonist -2, DAX1 inh-1 1, PolyA inh 3, DAX1 inh-2 4.6*, hcDAF12 agonist -2, DAX1 conf 3 and SF1 AF2mut Luc 3.1*.
For COc1ccc(NC(=O)c2ccc3[nH]c(=O)c(=O)[nH]c3c2)c(OC)c1 the results were hgDAF-12 ag 0, ssDAF12 agonist -1, DAX1 inh-1 0, PolyA inh -18, DAX1 inh-2 0 and hcDAF12 agonist -1.
For CCCCN1CN2CCc3ccccc3C2CS1(=O)=O (stereo not given) the results were hgDAF-12 ag 0, ssDAF12 agonist -1, DAX1 inh-2 1 and hcDAF12 agonist -5.
COc1cccc(/C=C/C(=O)NNC(=O)c2ccccc2)c1OC was read as hgDAF-12 ag 8, ssDAF12 agonist -1, DAX1 inh-1 3, DAX1 inh-2 5.2*, hcDAF12 agonist 3, DAX1 conf 5.1* and SF1 AF2mut Luc 2.
For CN(C)/C=N/NC(=O)c1ccc(Cl)cc1 the results were hgDAF-12 ag 2, ssDAF12 agonist -2, PolyA inh -4, DAX1 inh-2 0 and hcDAF12 agonist -1.
Screening COCCN1Cc2cc(C(=O)OC)c3c(c2C1=O)c1ccccc1n3S(=O)(=O)c1ccc(OC)cc1 returned hgDAF-12 ag 1, ssDAF12 agonist -1, DAX1 inh-2 0 and hcDAF12 agonist 0.
CCOC(=O)c1ccc2nc(NC(=O)C(C)C)sc2c1 was read as hgDAF-12 ag 13*, ssDAF12 agonist 0, DAX1 inh-1 2, PolyA inh -5, DAX1 inh-2 4.6*, hcDAF12 agonist 1, DAX1 conf 4 and SF1 AF2mut Luc 2.
